Here are results for seven compounds from PubChem BioAssay (NCATS).

Values without a mark were called inactive. Records with an inconclusive call do not appear. The source made the active and inactive calls. Unless noted, the call rests on the fitted dose curve; in most records, active means well fitted curve in either direction with a large enough effect (not every such curve was filed as active); inconclusive means small, poorly fitted or top-dose-only effect, or another doubt; inactive means flat fitted curve, though single readings scatter.

Assay [1] can be described thus: AP1 Signaling Pathway (AID 357). Further: on the % scale 0 is the no-effect control and ±100 the full control effect. To be noted: ME-180 AP-1-bla reporter, EGF-induced, beta-lactamase ratio, 5 h; at 7.69 µM (top of the series) unless noted. In short, it runs like this: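 First, ME-180 AP-1-bla cells were cultured overnight at 37 °C in low-serum Opti-MEM. Next, titrated compounds with EC50 EGF were incubated 5 hours. Finally, CCF4 was added for 2.5 hours and the 460/530 nm ratio recorded.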

Assay [2] deals with Cytochrome P450 1A2 (Homo sapiens) (UniProt P05177). As to the kind of experiment: p450-cyp1a2 (AID 410; calls by dose curve; further: potency means the concentration at half of the fitted maximal effect). In short, it runs like this:
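Inhibition was calculated relative to 57 uM furafylline (full inhibition). The reaction used human CYP1A2 at 20nM with Luciferin-ME at its Km, 100uM, driven by an NADPH-regenerating system for 60 min at room temperature.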

A short description of assay [3]: NFAT Signaling Pathway (AID 444).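 Further: carbachol stimulus at about its EC50 of 1 µM final; on the % scale 0 is the no-effect control and ±100 the full control effect.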 To be noted: Jurkat NFAT-bla M1, carbachol, beta-lactamase ratio, 5 h; at 7.69 µM (top of the series) unless noted. In short, it runs like this: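 Jurkat cells with NFAT-driven β-lactamase reporter and co-expressed M1 receptor, stimulated with carbachol (final 1 uM, ~EC50), compound titration, 5 h at 37 °C. CCF4 loaded 1 h at RT; 460/530 nm ratio gave %activity and AC50.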

Assay [4] is described as follows: Stat Signaling Pathway (AID 446).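 Further: ME-180 cervical cancer cells given 40 pM IL-6 alongside compound; SIE-controlled beta-lactamase reporter measured as 460/530 nm FRET emission ratio; on the % scale 0 is the no-effect control and ±100 the full control effect.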 The following applies: ME-180 SIE beta-lactamase reporter, IL-6 stimulated, 5 h; at 7.69 µM (top of the series) unless noted. In short, it runs like this: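 Reporter line: ME-180 cervical carcinoma, SIE-beta-lactamase. Treatment: compound with 40 pM IL-6, 5 hrs, 37 C, in low-serum OPTI-MEM with 10 mM HEPES pH 7.3. Detection: 460/530 nm fluorescence.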

The target in assay [5] is Glucocorticoid receptor (Homo sapiens) (UniProt P04150). As to the kind of experiment: GR-GFP Redistribution (AID 450;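 active means compounds whose dose series gives a full or clear partial fitted curve of increased nuclear translocation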; further: potency means the concentration at half of the fitted maximal effect). The following applies: U2OS GR-GFP nuclear translocation, laser cytometry, 2 h.
Glucocorticoid receptor (Homo sapiens), sequence (P04150 whole entry, looked up): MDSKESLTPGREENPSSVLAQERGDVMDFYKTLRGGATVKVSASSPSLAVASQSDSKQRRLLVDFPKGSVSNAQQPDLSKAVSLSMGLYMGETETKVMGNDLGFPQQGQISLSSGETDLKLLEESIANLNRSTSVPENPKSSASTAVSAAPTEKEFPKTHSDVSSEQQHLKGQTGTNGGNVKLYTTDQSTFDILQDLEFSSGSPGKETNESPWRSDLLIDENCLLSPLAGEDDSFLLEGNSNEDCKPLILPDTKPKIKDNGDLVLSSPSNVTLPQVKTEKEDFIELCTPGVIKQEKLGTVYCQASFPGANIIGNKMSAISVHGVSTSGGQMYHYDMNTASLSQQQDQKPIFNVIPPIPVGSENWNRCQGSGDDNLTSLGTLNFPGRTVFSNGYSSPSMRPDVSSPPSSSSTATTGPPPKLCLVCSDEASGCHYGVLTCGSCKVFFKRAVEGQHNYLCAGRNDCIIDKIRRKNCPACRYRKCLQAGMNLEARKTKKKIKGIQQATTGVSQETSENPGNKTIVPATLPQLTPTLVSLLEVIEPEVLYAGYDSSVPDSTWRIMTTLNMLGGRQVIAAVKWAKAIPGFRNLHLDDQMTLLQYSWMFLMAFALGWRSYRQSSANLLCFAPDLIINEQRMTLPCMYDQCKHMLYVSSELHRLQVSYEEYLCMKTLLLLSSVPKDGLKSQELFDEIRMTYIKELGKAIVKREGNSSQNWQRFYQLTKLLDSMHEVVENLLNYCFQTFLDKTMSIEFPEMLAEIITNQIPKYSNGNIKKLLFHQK
For assay [6] the target is unchanged. As to the kind of experiment: GR-EFC Redistribution (AID 451; calls by dose curve; further: potency means the concentration at half of the fitted maximal effect). The following applies: CHO-K1 GR-EFC translocation, beta-gal luminescence, 2 h. Summed up:
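CHO-K1 cells expressing nuclear EA and GR-ED fragments of b-gal; compounds titrated up to 46 uM final, 2 h at 37 C. GR nuclear translocation read as complemented b-gal luminescence after 1 h RT detection.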

The target of assay [7] is 3',5'-cyclic-AMP phosphodiesterase 4B (Homo sapiens) (UniProt Q07343). As to the kind of experiment: qHTS Assay for Inhibitors of PDE-IV (AID 607; active means well fitted activation curve with a large enough effect in the main read-out, with a control signal flat, not every such curve was filed as active; further: % of control where 0% means no effect). Summed up:
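Cell-based read-out of cAMP via a modified cyclic nucleotide-gated channel and membrane potential dye (535/590 nm) in HEK293 cells expressing PDE4 endogenously. Compounds tested up to 22.9 uM final; 100 uM RO 20-1724 reference.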

Assay [8] deals with Cytochrome P450 2C9 (Homo sapiens) (UniProt P11712). The assay is described as follows: qHTS Assay for Inhibitors and Substrates of Cytochrome P450 2C9 (AID 883; active means well fitted curve in the direction sought with a large enough effect; an effect the other way counts as inactive or inconclusive; further: on the % scale 0 is the no-effect control and ±100 the full control effect; nearly all actives have a fitted effect of over 60% in size). Summed up: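 Signal: luciferase luminescence reporting luciferin produced by CYP2C9. Conditions: 10nM enzyme, Luciferin-H 100uM at KM, 25mM KPO4, 37C, 60 min NADPH-driven reaction. Reference: 57uM sulphaphenazole as 100% inhibition.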

Assay [9] concerns the target Cytochrome P450 2C19 (Homo sapiens) (UniProt P33261). The assay is described as follows: qHTS Assay for Inhibitors and Substrates of Cytochrome P450 2C19 (AID 899; active means well fitted curve in the direction sought with a large enough effect; an effect the other way counts as inactive or inconclusive; further: on the % scale 0 is the no-effect control and ±100 the full control effect; nearly all actives have a fitted effect of over 60% in size). In short, it runs like this: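 Signal comes from luciferase acting on luciferin released by CYP2C19-mediated hydroxylation of Luciferin-H EGE, 10uM (KM). Assay mix: 5nM enzyme, 50mM KPO4; 60 min at 37C with NADPH regeneration. Data normalized against 57uM ketoconazole.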

Assay [10] deals with Mitogen-activated protein kinase 10 (Mus musculus) (UniProt Q61831). As to the kind of experiment: JNK3 AlphaScreen Assay (AID 530).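 Further: kinase came from lysate of stimulated human HepG2 cells; signal reports phosphorylation of biotinylated GST-cJun 1-79 at Ser73 with 10 µM ATP; on the % scale 0 is the no-effect control and ±100 the full control effect.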 Summed up: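 qHTS format: compounds tested as titrations against IL-1beta/TNF-alpha-activated HepG2 lysate JNK3 with biotin-GST-cJun substrate and 10 uM ATP at room temperature. Loss of anti-phospho-cJun AlphaScreen signal indicates inhibition.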

Assay [11] deals with Cytochrome P450 2D6 (Homo sapiens) (UniProt P10635). As to the kind of experiment: qHTS Assay for Inhibitors and Substrates of Cytochrome P450 2D6 (AID 891; active means well fitted curve in the direction sought with a large enough effect; an effect the other way counts as inactive or inconclusive;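 further: luciferin methyl ether substrate demethylated by CYP2D6 with NADPH regeneration; on the % scale 0 is the no-effect control and ±100 the full control effect; nearly all actives have a fitted effect of over 60% in size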). Summed up:
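Human CYP2D6 (5 nM) with 30 uM Luciferin-ME EGE (at Km) in 100 mM KPO4, compound preincubated 10 min, then NADPH regeneration system for 60 min at room temperature. Luciferin read by luminescence; normalized to 1.43 uM quinidine.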

Assay [12] concerns the target Guanine nucleotide-binding protein G(i) subunit alpha-1 (Homo sapiens) (UniProt P63096). As to the kind of experiment: qHTS Assay for Inhibitors of RGS12 GoLoco Motif Activity (Green Fluorophore) (AID 879; active means well fitted curve in the direction sought with a large enough effect; an effect the other way counts as inactive or inconclusive;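 further: 0% = labeled peptide with Gαi1 and full inhibition = labeled peptide alone without protein; negative values mean loss of peptide binding seen as reduced polarization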). In short, it runs like this:
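Fluorescence polarization assay: 50 nM Gαi1 with 10 nM FITC-labeled RGS12 GoLoco peptide in 10 mM Tris pH 7.5, 150 mM NaCl, 0.1 mM GDP, 0.05% NP40, 10 min at room temperature with compound.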

Assay [13] is described as follows: qHTS Assay for Identification of Small Molecule Antagonists for NFkB Signaling Pathway (AID 895; active means well fitted inhibition curve with a large enough effect in the signal ratio, with a control signal flat, not every such curve was filed as active; the % refers to the signal ratio; further: on the % scale 0 is the no-effect control and ±100 the full control effect). In short, it runs like this: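 ME-180 NFkB-bla cells (beta-lactamase under NFkB response element), plated overnight, treated with compound then 10 pM TNF alpha (about EC50) for 5 hrs at 37 C. LiveBLAzer FRET read at 460/530 nm emission, 405 nm excitation.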
Assay [14] is described as follows: qHTS Assay for Identification of Small Molecule Agonists for Thrombopoietin (TPO) Signaling Pathway (AID 917; active means well fitted curve in the direction sought with a large enough effect; an effect the other way counts as inactive or inconclusive; further: on the % scale 0 is the no-effect control and ±100 the full control effect). Summed up: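 We measured Glycoprotein IIb promoter–luciferase output in IL-3-starved Ba/F3 murine cells expressing the human TPO receptor after 24 hrs at 37 C with compounds and 26 pM TPO.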
Assay [15] concerns the target Pyruvate kinase (Leishmania mexicana) (UniProt Q27686). As to the kind of experiment: qHTS Validation Assay for Inhibitors of Leishmania Mexicana Pyruvate Kinase (AID 945; active means well fitted curve in the direction sought with a large enough effect; an effect the other way counts as inactive or inconclusive;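 further: 0% = DMSO only neutral control wells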). Summed up: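 Mutant LmPYK (E451W), 0.2 nM, plus 0.5 mM PEP and 0.1 mM ADP in 50 mM imidazole pH 7.2 containing 0.01% Tween 20 and 0.05% BSA. Incubated 1 h at room temperature; luminescence via PKLight, normalized to DMSO.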

Assay [16] concerns the target Pyruvate kinase PKM (Homo sapiens) (UniProt P14618). The assay is described as follows: qHTS Assay for Activators of Human Muscle Pyruvate Kinase (AID 954; active means well fitted curve in the direction sought with a large enough effect, not every such curve was filed as active;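 further: 0% = uninhibited enzyme and -100% = no enzyme or full thiadiazolimine inhibition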). Summed up: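 Human PKM2 activity is measured as ATP generation, detected by luciferase-coupled luminescence. The enzyme (0.1 nM) acts on 0.5 mM PEP and 0.1 mM ADP for 1 h at ambient temperature; data are normalized to uninhibited and full-inhibition wells.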

For assay [17], the target named is Alpha-galactosidase A (Homo sapiens) (UniProt P06280). The assay is described as follows: Counterscreen for Glucocerebrosidase Inhibitors: qHTS Assay for Human alpha-Galactosidase at pH 4.5 (AID 992; active means well fitted curve in the direction sought with a large enough effect; an effect the other way counts as inactive or inconclusive; further: 0% is about no effect). Summed up: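 Quantitative HTS: compounds tested from 0.7 nM up to 77 uM against 2 nM enzyme with 80 uM 4-MU alpha-D-galactopyranoside. The 20 min room-temperature reaction is stopped with 1M NaOH/1M glycine, pH 10.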
Alpha-galactosidase A (Homo sapiens), sequence (P06280 whole entry, looked up): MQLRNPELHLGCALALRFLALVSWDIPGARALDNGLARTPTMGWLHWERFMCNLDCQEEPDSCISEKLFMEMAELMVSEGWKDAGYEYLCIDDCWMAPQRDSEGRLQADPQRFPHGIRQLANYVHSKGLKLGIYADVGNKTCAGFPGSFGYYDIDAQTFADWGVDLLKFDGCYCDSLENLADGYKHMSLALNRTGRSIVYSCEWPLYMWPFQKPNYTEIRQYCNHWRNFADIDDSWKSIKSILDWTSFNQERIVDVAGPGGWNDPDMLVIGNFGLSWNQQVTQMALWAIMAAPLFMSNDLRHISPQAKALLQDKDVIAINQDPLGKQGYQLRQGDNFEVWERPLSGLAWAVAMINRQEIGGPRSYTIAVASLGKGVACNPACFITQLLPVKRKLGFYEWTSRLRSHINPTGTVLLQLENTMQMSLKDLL

Assay [18] concerns the target alpha-glucosidase (Oryza sativa, rice) (UniProt Q653V4). The assay is described as follows: Counterscreen for Glucocerebrosidase Inhibitors: qHTS Assay for Rice alpha-Glucosidase at pH 5.0 (AID 997; active means well fitted curve in the direction sought with a large enough effect; an effect the other way counts as inactive or inconclusive;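 further: 0% = full activity with enzyme and -100% = basal without enzyme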). In short, it runs like this: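 Rice alpha-glucosidase (4 nM final) with 400 uM 4-methylumbelliferyl-alpha-D-glucopyranoside in citrate buffer pH 5.0, 20 min at room temperature, stopped at pH 10; fluorescence 365/440 nm, compounds 0.7 nM–77 uM, AC50 from Hill fits.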

The target of assay [19] is Cytochrome P450 3A4 (Homo sapiens) (UniProt P08684). As to the kind of experiment: qHTS Assay for Activators of Cytochrome P450 3A4 (AID 885; active means well fitted curve in the direction sought with a large enough effect; an effect the other way counts as inactive or inconclusive; further: nearly all actives have a fitted effect of over 65% in size; further: potency means the concentration at half of the fitted maximal effect). In short, it runs like this: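 Signal was normalized against complete inhibition by 57 uM ketoconazole. The reaction used 20nM CYP3A4 with 25uM Luciferin-PPXE, 10-min compound preincubation and a 60-min NADPH-supported step at RT.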
Cytochrome P450 3A4 (Homo sapiens), sequence (P08684 whole entry, looked up): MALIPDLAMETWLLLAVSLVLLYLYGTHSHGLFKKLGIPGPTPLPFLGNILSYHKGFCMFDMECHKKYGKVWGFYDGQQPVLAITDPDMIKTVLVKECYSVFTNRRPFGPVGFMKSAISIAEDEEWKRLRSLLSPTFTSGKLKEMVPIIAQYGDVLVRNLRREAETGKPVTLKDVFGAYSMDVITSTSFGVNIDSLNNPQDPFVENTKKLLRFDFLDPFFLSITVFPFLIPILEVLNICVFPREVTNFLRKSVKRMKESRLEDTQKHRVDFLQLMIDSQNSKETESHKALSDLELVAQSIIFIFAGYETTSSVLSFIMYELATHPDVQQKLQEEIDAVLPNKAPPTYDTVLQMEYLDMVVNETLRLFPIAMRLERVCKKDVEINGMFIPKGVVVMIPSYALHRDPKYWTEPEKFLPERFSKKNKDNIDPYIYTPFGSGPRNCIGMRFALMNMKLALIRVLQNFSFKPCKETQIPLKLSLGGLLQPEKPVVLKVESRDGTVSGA

Assay [20] addresses Muscarinic acetylcholine receptor M1 (Rattus norvegicus) (UniProt P08482). As to the kind of experiment: qHTS Assay for Antagonists of Acetylcholine Muscarinic M1 Receptor: Measurement of IP-One Response (AID 944; active means well fitted curve in the direction sought with a large enough effect; an effect the other way counts as inactive or inconclusive; further: nearly all actives have a fitted effect of over 75% in size). Summed up:
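Steps: plate transfected CHO-M1 cells overnight; add test compound, 10 min; add carbachol (200 nM, EC80) in stimulation buffer with LiCl; incubate 30 min; add labelled IP1 tracer and anti-IP1 antibody in lysis buffer; read HTRF after 10 min.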

Pyruvate kinase (Leishmania mexicana), sequence (Q27686 2-499 E452W): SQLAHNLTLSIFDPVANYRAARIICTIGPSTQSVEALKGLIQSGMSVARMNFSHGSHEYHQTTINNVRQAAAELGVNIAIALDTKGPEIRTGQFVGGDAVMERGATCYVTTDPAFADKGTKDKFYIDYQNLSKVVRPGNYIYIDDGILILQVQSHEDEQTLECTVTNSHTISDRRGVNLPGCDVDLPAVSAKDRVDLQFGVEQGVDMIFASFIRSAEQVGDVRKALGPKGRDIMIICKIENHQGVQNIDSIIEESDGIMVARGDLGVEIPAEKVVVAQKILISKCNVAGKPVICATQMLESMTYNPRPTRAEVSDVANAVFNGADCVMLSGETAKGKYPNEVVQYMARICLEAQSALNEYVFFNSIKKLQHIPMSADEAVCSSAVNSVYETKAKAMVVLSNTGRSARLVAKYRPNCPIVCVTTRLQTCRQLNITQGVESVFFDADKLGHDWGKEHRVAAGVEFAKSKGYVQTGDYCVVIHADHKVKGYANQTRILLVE
Cytochrome P450 1A2 (Homo sapiens), sequence (P05177 whole entry, looked up): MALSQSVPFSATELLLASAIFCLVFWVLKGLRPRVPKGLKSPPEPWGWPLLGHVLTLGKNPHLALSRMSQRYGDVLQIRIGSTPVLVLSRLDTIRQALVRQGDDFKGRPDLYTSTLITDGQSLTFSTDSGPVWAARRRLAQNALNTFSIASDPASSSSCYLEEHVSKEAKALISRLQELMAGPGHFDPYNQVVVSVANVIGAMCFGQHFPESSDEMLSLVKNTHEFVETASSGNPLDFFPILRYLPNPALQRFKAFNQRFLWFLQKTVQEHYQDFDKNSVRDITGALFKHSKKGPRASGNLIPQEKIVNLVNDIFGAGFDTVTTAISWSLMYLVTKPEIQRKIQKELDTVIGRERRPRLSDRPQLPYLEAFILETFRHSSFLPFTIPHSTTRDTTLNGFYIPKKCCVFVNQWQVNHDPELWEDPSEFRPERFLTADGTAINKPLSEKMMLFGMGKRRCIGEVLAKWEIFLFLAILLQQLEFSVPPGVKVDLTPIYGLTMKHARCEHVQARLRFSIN
Pyruvate kinase PKM (Homo sapiens), sequence (P14618 whole entry, looked up): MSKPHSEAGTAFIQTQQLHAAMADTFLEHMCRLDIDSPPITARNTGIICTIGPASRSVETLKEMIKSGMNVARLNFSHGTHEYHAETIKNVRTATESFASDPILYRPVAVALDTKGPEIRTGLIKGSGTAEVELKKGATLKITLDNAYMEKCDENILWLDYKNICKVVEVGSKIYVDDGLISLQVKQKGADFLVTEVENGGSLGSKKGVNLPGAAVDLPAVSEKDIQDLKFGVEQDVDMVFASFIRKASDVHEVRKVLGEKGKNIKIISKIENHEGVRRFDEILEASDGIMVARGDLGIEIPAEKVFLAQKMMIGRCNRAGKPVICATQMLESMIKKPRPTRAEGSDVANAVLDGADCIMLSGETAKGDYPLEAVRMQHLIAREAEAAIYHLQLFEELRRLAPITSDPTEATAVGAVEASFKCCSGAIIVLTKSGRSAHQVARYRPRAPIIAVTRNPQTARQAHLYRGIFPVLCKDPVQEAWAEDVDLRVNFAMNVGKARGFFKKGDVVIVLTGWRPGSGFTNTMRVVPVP
3',5'-cyclic-AMP phosphodiesterase 4B (Homo sapiens), sequence (Q07343 whole entry, looked up): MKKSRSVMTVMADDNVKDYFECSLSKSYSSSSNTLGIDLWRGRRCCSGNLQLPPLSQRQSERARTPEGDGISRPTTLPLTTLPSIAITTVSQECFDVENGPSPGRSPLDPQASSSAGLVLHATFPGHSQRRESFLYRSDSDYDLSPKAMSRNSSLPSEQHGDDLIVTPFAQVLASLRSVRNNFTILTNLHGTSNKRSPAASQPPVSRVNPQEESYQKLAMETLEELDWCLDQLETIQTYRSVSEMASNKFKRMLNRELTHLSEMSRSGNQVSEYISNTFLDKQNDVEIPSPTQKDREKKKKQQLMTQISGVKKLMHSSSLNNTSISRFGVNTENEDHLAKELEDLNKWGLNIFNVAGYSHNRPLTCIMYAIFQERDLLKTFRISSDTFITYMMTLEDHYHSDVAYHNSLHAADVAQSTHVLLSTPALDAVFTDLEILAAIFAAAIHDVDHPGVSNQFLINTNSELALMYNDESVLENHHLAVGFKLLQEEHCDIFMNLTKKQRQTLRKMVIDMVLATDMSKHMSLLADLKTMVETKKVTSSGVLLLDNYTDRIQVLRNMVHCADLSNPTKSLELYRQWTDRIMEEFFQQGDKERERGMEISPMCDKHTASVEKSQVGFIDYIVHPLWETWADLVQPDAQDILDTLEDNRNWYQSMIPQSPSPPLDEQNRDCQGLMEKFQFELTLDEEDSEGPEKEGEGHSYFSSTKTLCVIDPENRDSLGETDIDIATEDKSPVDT
Guanine nucleotide-binding protein G(i) subunit alpha-1 (Homo sapiens), sequence (P63096 whole entry, looked up): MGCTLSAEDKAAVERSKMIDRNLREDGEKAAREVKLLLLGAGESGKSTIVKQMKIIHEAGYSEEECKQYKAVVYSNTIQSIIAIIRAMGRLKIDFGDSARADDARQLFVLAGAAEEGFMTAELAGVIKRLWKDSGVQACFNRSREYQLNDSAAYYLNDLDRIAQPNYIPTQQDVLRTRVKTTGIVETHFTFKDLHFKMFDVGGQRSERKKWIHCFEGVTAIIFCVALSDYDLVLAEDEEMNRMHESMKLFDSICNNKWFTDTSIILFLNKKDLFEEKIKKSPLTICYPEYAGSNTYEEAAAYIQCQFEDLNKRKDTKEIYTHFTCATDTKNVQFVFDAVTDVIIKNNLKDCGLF
Cytochrome P450 2D6 (Homo sapiens), sequence (P10635 whole entry, looked up): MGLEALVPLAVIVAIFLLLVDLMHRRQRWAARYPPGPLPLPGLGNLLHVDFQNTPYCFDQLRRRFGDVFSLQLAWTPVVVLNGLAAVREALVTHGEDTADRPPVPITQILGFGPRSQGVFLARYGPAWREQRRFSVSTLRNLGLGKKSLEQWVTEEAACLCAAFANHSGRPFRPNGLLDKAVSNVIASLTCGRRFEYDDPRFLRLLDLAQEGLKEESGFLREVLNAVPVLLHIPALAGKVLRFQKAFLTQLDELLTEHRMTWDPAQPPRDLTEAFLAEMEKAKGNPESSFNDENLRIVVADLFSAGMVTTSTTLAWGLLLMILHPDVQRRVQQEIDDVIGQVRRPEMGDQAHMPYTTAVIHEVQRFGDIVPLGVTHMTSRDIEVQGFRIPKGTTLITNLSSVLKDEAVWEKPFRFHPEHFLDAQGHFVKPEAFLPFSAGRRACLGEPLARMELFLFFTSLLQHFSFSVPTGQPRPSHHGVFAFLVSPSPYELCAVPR

Turning to `CCCCCCCCCCCCC/C=C\[C@H](O)[C@H](N)CO`, the activity change, negative = inhibition in [1] is 27.4% [at 38 µM]; in [3], 1.11% [at 38 µM]. The results for the Potency in [2], in assay [5] and in assay [6] were 31.6 µM (active), over 46 µM and over 46 µM, respectively. In addition, the activity, negative = inhibition in assay [4] is -6.68% [at 38 µM]. In addition, the Potency entry in assay [7], in assay [8] and in [9] was “inactive” throughout.
Regarding `C[C@]12C=CC(=O)C=C1CC[C@@H]1[C@H]3C[C@@H](O)[C@](O)(C(=O)CO)[C@]3(C)C[C@H](O)[C@]12F`, the activity change, negative = inhibition in assay [1] was -12.2% [at 38 µM]; in [3], -3.19% [at 38 µM]. Besides, the Potency result in assay [2], in assay [10], in assay [7] and in assay [11] was “inactive” throughout. In addition, the activity, negative = inhibition in assay [4] is -15.9% [at 38 µM]. Moreover, the values for the Potency in [5] and in assay [6] were 0.223 µM (active) and 0.273 µM (active), respectively.
Take `O=C(O)/C=C\[C@H](O)c1ccc(Cl)cc1`: the activity change, negative = inhibition in [1] was 1.29% [at 38 µM]; in assay [3], 8.91% [at 38 µM]. Moreover, the Potency result in assay [2], in assay [10], in assay [13] and in [18] was “inactive” throughout. Further, the activity, negative = inhibition in assay [4] is -1.2% [at 38 µM]. Besides, the Potency in assay [5] and in assay [6] was over 46 µM each time. In addition, the compound was classed as inactive in assay [12], in assay [14], in assay [15], in assay [16] and in [17].
On to `NC(N)=Nc1nc2ccc([N+](=O)[O-])cc2[nH]1`, for which the activity change, negative = inhibition in [1] was 0.0978%; in [3], 0.0962%. For the same compound, the Potency in assay [2] is 3.16 µM (active); in assay [5], over 46 µM; in assay [6], over 9.22 µM; in [19], 3.16 µM (active). The activity, negative = inhibition in assay [4] was 9.75%. Also, the Potency entry in assay [10] and in assay [7] was “inactive” throughout.
For the compound `N[C@@H]1C=CC=C(C(=O)O)C1`, the figures for the activity change, negative = inhibition in [1] and in assay [3] were -1.23% [at 38 µM] and 5.33% [at 38 µM], respectively. In addition, the Potency result in assay [2], in assay [7], in assay [13] and in [18] was “inactive” in each case. The activity, negative = inhibition in assay [4] was 16.2% [at 38 µM]. In addition, the Potency in assay [5] and in assay [6] was over 46 µM in each case. Also, the outcome in assay [12], in [14], in assay [15], in [16] and in assay [17] was inactive.
With `Cc1sc2ccccc2[n+]1CCC(=O)O`, the activity change, negative = inhibition was 3.36% in [1] and 16.6% in [3]. In addition, the Potency entry in assay [2], in assay [10], in assay [7] and in [11] was “inactive” throughout. In addition, the activity, negative = inhibition in assay [4] is 8%. Besides, the Potency in assay [5] is over 46 µM; in assay [6], over 9.22 µM.
Turning to `COc1cc([C@H](O)CO)ccc1O`, the activity change, negative = inhibition in assay [1] is -0.627% [at 38 µM]; in assay [3], 2.95% [at 38 µM]. Further, the Potency entry in [2], in assay [7], in assay [19], in assay [13], in assay [20] and in assay [18] was “inactive” in each case. The activity, negative = inhibition in assay [4] is 17.1% [at 38 µM]. Besides, the Potency in assay [5] and in assay [6] was over 46 µM throughout. Besides, the outcome in assay [12], in [14], in [15], in assay [16] and in assay [17] was inactive.
